In the library only some 7.4% were active in any assay of this set; here they are far more common.
Rab9 promoter act = activates the Rab9 promoter. Huh7 Rab9 promoter-luciferase reporter, luminescence, 24 h. Potency, µM (highest dose often 9.22 µM), inactives show top-dose activation, negative = inhibition, actives largely listed as activators. 320,000 compounds, 2.8% hits; also: % of control where 0% means no effect; nearly all actives have a fitted effect of over 60% in size
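Cells were plated at 1500 per well in reduced-serum medium with 10% FBS and left 2 h. Compound in DMSO was then added for 24 h at 37 °C. Reporter signal was read by luminescence after 10 min with luciferase detection reagent.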
NPC1 prom act = NPC1 promoter activation; Huh7 NPC1 promoter luciferase reporter, 24 h; Potency, µM (highest dose often 9.22 µM), without a hit: at the highest dose activation, most hits filed as activators; 320,000 compounds, 2.4% hits; AID 485313; also: % of control where 0% means no effect; nearly all actives have a fitted effect of over 60% in size
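Stably transfected Huh7 (NPC1 promoter→luciferase), 1500 cells/well in Opti-MEM + 10% FBS, 2 h settle, then compound 24 h at 37 °C. Luminescence after 10 min with Amplite reagent.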
ELG1 genotoxic = induces genotoxicity in HEK293T cells with luciferase-tagged ELG1. 330,000 compounds, 1.3% hits. Potency, µM (series often up to 46 µM), for the others: top-dose activity change, positive = activation, most hits filed as activators. HEK293T ELG1-luciferase reporter, luminescence, 16 h; also: % of control where 0% means no effect; nearly all actives have a fitted effect of over 60% in size
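Genotoxic stress is detected as increased luminescence from luciferase-tagged ELG1 in HEK293T cells, measured with ONE-Glo after a 16 hr treatment at 37 °C.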
SMN2 splice up = enhancers of SMN2 splice variant expression; AID 1458; HEK293 SMN2-luciferase splicing reporter, luminescence, 30-36 h; 210,000 compounds, 2.8% hits; Potency, µM (titrated, usually from 46.1 µM), without a hit: at the highest dose activity change, positive = activation, usual class: activators; also: % of control where 0% means no effect; nearly all actives have a fitted effect of over 55% in size
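HEK293 cells carry an SMN2 […]–luciferase reporter in which exon 7 inclusion puts luciferase in frame. Cells were plated 10-12 h before compound addition, then incubated 30-36 h at 37C. ONE-Glo luminescence was read; sodium butyrate at 4.5 mM final served as control.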
FLuc modulator = firefly luciferase modulation, counter-screen for miR-21 project; P08659; purified FLuc, Km substrates, luminescence inhibition; Potency, µM (doses to about 57.5 µM), without a hit: at the highest dose activity change, negative = inhibition, usual class: inhibitors; 360,000 compounds, 6.9% hits; AID 588342;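 also: plate controls were vehicle for no effect and reference inhibitor for full effect; nearly all actives have a fitted effect of over 55% in size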
Target sequence (P08659 whole entry, looked up): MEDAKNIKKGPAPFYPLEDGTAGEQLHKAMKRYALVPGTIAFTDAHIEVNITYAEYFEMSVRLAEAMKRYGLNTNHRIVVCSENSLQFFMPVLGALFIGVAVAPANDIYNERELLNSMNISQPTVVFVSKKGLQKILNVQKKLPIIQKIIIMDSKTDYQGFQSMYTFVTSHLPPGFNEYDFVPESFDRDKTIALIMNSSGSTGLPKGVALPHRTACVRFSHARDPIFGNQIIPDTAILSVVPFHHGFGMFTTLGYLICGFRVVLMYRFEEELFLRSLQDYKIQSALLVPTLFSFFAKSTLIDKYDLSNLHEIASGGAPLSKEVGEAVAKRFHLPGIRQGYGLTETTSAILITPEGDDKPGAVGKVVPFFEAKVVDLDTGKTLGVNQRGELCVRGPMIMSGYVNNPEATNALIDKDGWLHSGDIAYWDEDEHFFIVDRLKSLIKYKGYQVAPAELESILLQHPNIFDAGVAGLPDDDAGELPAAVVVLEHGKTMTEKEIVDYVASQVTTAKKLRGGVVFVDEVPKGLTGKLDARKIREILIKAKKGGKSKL
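Purified P. pyralis luciferase (10nM final) with 10uM D-luciferin and 10uM ATP (Km levels) in 50mM Tris acetate pH 7.5, 10mM Mg acetate, 0.01% Tween-20, 0.05% BSA; qHTS 6-point titration, ~60 µM downward; luminescence read.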
p53 reactivator = re-activators of mutant p53. 320,000 compounds, 0.063% hits. H1299 p53-A138V BP100-luciferase reporter, luminescence, 24 h. AID 504706. Potency, µM (series often up to 92.2 µM), for inactives: top-dose activity change, positive = activation, most hits filed as activators; also: % of control where 0% means no effect; nearly all actives have a fitted effect of over 45% in size
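p53-null H1299 cells stably carrying temperature-sensitive p53-A138V and a BP100-luciferase reporter were pinned with compounds (4-point, 1:5 series) and held 24 hrs at 37 deg C. Luminescence was read 10 min after detection reagent.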
Numbers without * were called inactive; ? = inconclusive; / = not tested or not shown; [ ] = dose if it differs, or a comment. Calls follow the shape of the dose curve; as a rule, active = well fitted curve in the direction sought with a large enough effect; inconclusive = small, poorly fitted or top-dose-only effect, or another doubt; inactive = no such curve, though single readings can be large; an effect the other way counts as inactive or inconclusive. Potency is read from the fitted curve at half-maximal effect.

SMILES	Rab9 promoter act	NPC1 prom act	ELG1 genotoxic	SMN2 splice up	FLuc modulator	p53 reactivator
CSC(=S)N/N=C/c1ccc(N(C)C)cc1	23%	11%	?	28%	2.7µM*	-1%
C=CCN=c1scc(-c2ccccc2)n1/N=C/c1ccccn1	1.3µM*	2µM*	?	4.5µM*	2.4µM*	?
CC(=O)N1CC=CC1(CC(C)C)C(=O)NCc1ccc(C)o1 (stereo not given)	/	/	/	-1%	/	/
Cc1c(CCC(=O)O)c(=O)oc2cc(OCc3ccccc3F)ccc12	1%	10%	4%	/	27µM*	22%
CC(=C\c1ccccc1)/C=C1/SC(=S)N(C(C(=O)O)C(C)C)C1=O (stereo not given)	1%	1%	0%	-2%	27µM*	?
Cc1cc(C)cc(NC(=O)CSc2nncn3c2cc2occc23)c1	/	/	/	/	-9%	/
Cc1ccc(NC(=O)NCc2c(C)nn(C)c2C)cc1Cl	4µM*	?	?	16µM*	24µM*	8%
O=C(Nc1nccs1)C1CC(=O)N(c2ccc(Cl)cc2)C1 (stereo not given)	-7%	0%	-6%	-4%	4%	-6%
CCc1cc2c(=O)c(-c3ccc4c(c3)OCCO4)coc2cc1OS(C)(=O)=O	3.5µM*	2.8µM*	7%	22µM*	4.8µM*	?
CCC(=O)c1ccc(OCC(=O)N2CCN(c3ncccn3)CC2)cc1	-4%	1%	-6%	/	0%	-2%
C/C(=N\Nc1ccccc1C(=O)O)c1ccncc1	3.2µM*	2.2µM*	3.3µM*	/	11µM*	?
Cc1cccc(C(=O)OCC(=O)c2ccc3c(c2)OCO3)c1O	1.4µM*	0.45µM*	2.6µM*	/	0.38µM*	?
COc1cccc(Cn2c(=O)cnc3cnc(Oc4cccc(Cl)c4)nc32)c1	/	/	/	-23%	/	/
O=C(c1cc(C(F)(F)F)cc(C(F)(F)F)c1)N1CCC2(CCN(Cc3ccncc3)CC2)CC1	/	/	/	-43%	/	/
Cc1nc2nc(-c3cccnc3)[nH]n2c(=O)c1C	-2%	2%	14%	-12%	?	2%
CCc1ccc(C(=O)NNC(=S)Nc2ccc(S(N)(=O)=O)cc2)s1	-1%	-2%	4%	/	17µM*	16%
CC(C)c1cnc2c(c1SCC(=O)Nc1ccccc1C(F)(F)F)c(=O)n(C)c(=O)n2C	/	/	/	/	1%	/
CC(C)(C)c1ccc(C(=O)Nc2ccc(-c3nc4cc(Cl)ccc4o3)cc2)cc1	/	/	/	-12%	-1%	/
COc1ccc(NC(=O)COC(=O)c2ccc3ccccc3n2)cc1	-6%	2%	1%	/	-1%	18%
O=C(NNC(=O)c1ccc(O)cc1O)c1ccc(-c2ccccc2)cc1	-5%	-6%	-4%	/	19µM*	/
c1coc(C2Nc3ccccc3-c3nc4ccccc4n32)c1 (stereo not given)	?	?	?	18µM*	21µM*	?
CC1(C)O[C@H]2[C@@H](O1)[C@@H](On1nnc3ccc(Cl)cc31)O[C@@H]2[C@@H]1COC(C)(C)O1	/	/	/	-9%[9.22 µM]	/	/
C[C@]12CC[C@@H](O)C[C@@H]1CC[C@@H]1[C@@H]2CC[C@]2(C)C=CC[C@@H]12	/	/	/	-18%	/	/
COc1ccc2cc(C3=CCCCC3)ncc2c1	?	2µM*	?	/	0.85µM*	?
CCc1ccc(-c2cc3c(=O)n(CC(=O)N4CCCC4)nc(C)n3n2)cc1	8%	3%	3%	/	?	-10%
CCOc1ccc2nc(N3CCCC(C(=O)NCc4ccc(OC)cc4)C3)sc2c1 (stereo not given)	/	/	/	13µM*	2.4µM*	/
Cc1cc(C(=O)N/N=C/c2ccc(Cl)c([N+](=O)[O-])c2)c(C)n1-c1ccc(F)cc1	-10%	-8%	?	-21%	-11%	9%
Cc1cc2nc(-c3cccc(NC(=O)c4ccc(Br)o4)c3)oc2cc1C	3%	-4%	18%	-4%	17µM*	4%

Assay outcomes deposited in PubChem BioAssay by National Center for Advancing Translational Sciences (NCATS).
